Results on ten molecules are retold here after PubChem BioAssay (Tox21).

Results filed as inconclusive are left out. Active and inactive are the calls of the source. Unless noted, calls follow the shape of the dose curve; as a rule, active = well fitted curve in the direction sought with a large enough effect in the repeat runs; inconclusive = weak or mixed curves; inactive = no such curve, though single readings can be large; an effect the other way counts as inactive or inconclusive.

A short description of assay [1]: qHTS assay to identify small molecule agonists of the peroxisome proliferator-activated receptor delta (PPARd) signaling pathway - cell viability counter screen (AID 743211). Also: nearly all actives have a fitted effect of over 55% in size. An outline of the steps: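 PPARd-bla HEK293H cells (UAS-beta-lactamase reporter) were treated with compounds for 17 h at 37 C. Viability was then read in the same wells by CellTiter-Glo luminescence after 30 min at room temperature.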

Assay [2] is described as follows: qHTS assay to identify small molecule agonists of the farnesoid-X-receptor (FXR) signaling pathway - cell viability counter screen (AID 743218). Also: nearly all actives have a fitted effect of over 45% in size. An outline of the steps: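 Viability of FXR-bla HEK 293T cells is measured by ATP-based CellTiter-Glo luminescence following 16 h compound treatment at 37 C and a prior 2 h room-temperature beta-lactamase substrate step.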

The target in assay [3] is Vitamin D3 receptor (Homo sapiens) (UniProt P11473). In words: qHTS assay to identify small molecule agonists of the vitamin D receptor (VDR) signaling pathway (AID 743222; calls by dose curve). The method in brief:
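Fluorescence from cleaved LiveBLAzer B/G FRET substrate served as readout. VDR-bla cells had been treated 16 h at 37C with test compounds in DMSO, following a 4 h settling period, and substrate was loaded for 2 h at RT.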

The target is the same in assay [4]. Nature of the assay: qHTS assay to identify small molecule antagonists of the vitamin D receptor (VDR) signaling pathway (AID 743223; active = well fitted inhibition curve with a large enough effect in the signal ratio in the repeat runs, not every such curve was filed as active; the % refers to the signal ratio). The method in brief: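 VDR-bla cells were plated, incubated 4 h at 37C, then given compound and 1alpha,25-dihydroxyvitamin D3 (3 nM final). After 16 h at 37C, LiveBLAzer B/G FRET substrate was added for 2 h at room temperature and fluorescence read.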

Assay [5] can be described thus: qHTS assay to identify small molecule agonists of the vitamin D receptor (VDR) signaling pathway - cell viability counter screen (AID 743224). Also: series mostly up to about 63 µM; nearly all actives have a fitted effect of over 50% in size. An outline of the steps:
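Compounds were pin-transferred onto VDR-bla cells plated 4 h earlier; following 16 h incubation at 37C, cell viability was quantified by CellTiter-Glo luminescence after 30 min at room temperature.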

Assay [6] is described as follows: qHTS assay to identify small molecule antagonists of the vitamin D receptor (VDR) signaling pathway - cell viability counter screen (AID 743225). Also: nearly all actives have a fitted effect of over 50% in size. An outline of the steps: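 VDR-bla HEK 293T cells, 4 h pre-incubation at 37C, then compound plus 1-alpha,25-dihydroxyvitamin D3 (3 nM final) for 16 h. After the beta-lactamase FRET read, CellTiter-Glo was added to the same wells; luminescence after 30 min at room temperature.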

Assay [7] can be described thus: qHTS assay to identify small molecule agonists of the NFkB signaling pathway - cell viability counter screen (AID 1159515; calls by dose curve; also: series mostly up to about 61 µM; nearly all actives have a fitted effect of over 55% in size). An outline of the steps: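 Parallel cytotoxicity counter screen in ME-180 cells carrying an NFkB-response-element beta-lactamase reporter, 2,000 cells/well. Compound exposure lasted 5 hr at 37 C, 5% CO2. Cell viability was quantified by CellTiter-Glo luminescence.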

Assay [8] is described as follows: qHTS assay to identify small molecule agonists of the endoplasmic reticulum stress response signaling pathway (AID 1159516; active = well fitted activation curve with a large enough effect in the signal ratio in the repeat runs, not every such curve was filed as active; the % refers to the signal ratio). An outline of the steps:
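Using a HeLa line with an ESRE-driven beta-lactamase gene, agonist activity was measured by FRET substrate fluorescence (460 and 530 nm emission) after cells were treated with compounds for 5 hr at 37 C and 5% CO2.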

In assay [9] the target is Nuclear receptor ROR-gamma (Homo sapiens) (UniProt P51449). In words: qHTS assay to identify small molecule antagonists of the retinoid-related orphan receptor gamma (ROR-gamma) signaling pathway (AID 1159521;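 also: CHO cells with doxycycline inducible ROR-gamma driving an RORE luciferase reporter; top concentration of the series differs between compounds; nearly all actives have a fitted effect of over 50% in size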). The method in brief: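 Tet-on RORγ CHO cells carrying a ROR response element–luciferase reporter were pretreated with compounds for 2 h, then induced with 1 uM (final) doxycycline hyclate for 16 h at 37 C. Antagonism was read as decreased ONE-Glo luminescence.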

The nature of assay [10]: qHTS assay to identify small molecule agonists of the AP-1 signaling pathway - cell viability counter screen (AID 1159525; calls by dose curve; also: nearly all actives have a fitted effect of over 55% in size). An outline of the steps: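 Intracellular ATP by Cell Titer Glo luminescence (30 min, RT) in the same ME-180 AP-1-bla wells after the 5 h compound exposure at 37 °C. Normalised to tetra n-octyl ammonium bromide and DMSO controls.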
Assay [11] is described as follows: qHTS assay to identify small molecule agonists of the AP-1 signaling pathway (AID 1159526; calls by dose curve).
The target of assay [12] is Retinoic acid receptor RXR-alpha (Homo sapiens) (UniProt P19793). In words: qHTS assay to identify small molecule agonists of the RXR signaling pathway (AID 1159527; calls by dose curve; also: nearly all actives have a fitted effect of over 35% in size; also: potency is read from the fitted curve at half-maximal effect). An outline of the steps: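 GeneBLAzer RXR-alpha-UAS-bla HEK 293T cells in medium with 2% charcoal-stripped FBS, pre-incubated 5 hr at 37 C, then exposed to compounds 16 hr. Beta-lactamase reporter read by FRET substrate, 2 hr room temperature, 460/530 nm emission.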
Sequence of Retinoic acid receptor RXR-alpha (Homo sapiens) (P19793 whole entry, looked up): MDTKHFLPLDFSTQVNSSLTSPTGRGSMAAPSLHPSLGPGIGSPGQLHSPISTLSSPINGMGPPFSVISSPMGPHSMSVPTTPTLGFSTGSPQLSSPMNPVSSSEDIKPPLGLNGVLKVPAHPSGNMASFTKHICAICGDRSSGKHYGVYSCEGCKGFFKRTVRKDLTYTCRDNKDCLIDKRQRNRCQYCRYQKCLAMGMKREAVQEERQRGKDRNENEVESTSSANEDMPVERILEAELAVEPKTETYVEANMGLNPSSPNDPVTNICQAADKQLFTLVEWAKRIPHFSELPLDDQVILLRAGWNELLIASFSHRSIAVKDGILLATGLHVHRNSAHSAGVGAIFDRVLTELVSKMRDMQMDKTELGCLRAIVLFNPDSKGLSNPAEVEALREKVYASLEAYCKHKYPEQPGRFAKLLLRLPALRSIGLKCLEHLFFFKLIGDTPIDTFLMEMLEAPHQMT

Assay [13] deals with Peroxisome proliferator-activated receptor delta (Homo sapiens) (UniProt Q03181). Nature of the assay: qHTS assay to identify small molecule agonists of the peroxisome proliferator-activated receptor delta (PPARd) signaling pathway (AID 743212; calls by dose curve). An outline of the steps:
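Beta-lactamase reporter readout: a ratiometric FRET signal from the LiveBLAzer substrate after 2 h at room temperature. Compound exposure at 37 °C in PPARδ-bla HEK293H cells driven by an upstream activator sequence.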

The nature of assay [14]: qHTS assay to identify small molecule antagonists of the peroxisome proliferator-activated receptor delta (PPARd) signaling pathway - cell viability counter screen (AID 743213). Also: nearly all actives have a fitted effect of over 50% in size. The method in brief: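 Agonist-stimulated (L165041, 300 nM final) HEK293H PPARd UAS-bla cells are exposed to compounds for 17 h at 37 C, and ATP-based luminescence (CellTiter-Glo) from the same wells reports cytotoxicity.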

The target in assay [15] is Peroxisome proliferator-activated receptor delta (Homo sapiens) (UniProt Q03181). Nature of the assay: qHTS assay to identify small molecule antagonists of the peroxisome proliferator-activated receptor delta (PPARd) signaling pathway (AID 743215; active = well fitted inhibition curve with a large enough effect in the signal ratio in the repeat runs, not every such curve was filed as active; the % refers to the signal ratio; also: series mostly up to about 62 µM). An outline of the steps:
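Plated HEK293H PPARd-bla cells rested 5 h at 37 C and 5% CO2. Compound, then agonist L165041 at 300 nM final, was added; 17 h at 37 C followed. Substrate loading, 2 h room temperature, fluorescence measured.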

In assay [16] the target is Bile acid receptor (Homo sapiens) (UniProt Q96RI1). Nature of the assay: qHTS assay to identify small molecule antagonists of the farnesoid-X-receptor (FXR) signaling pathway (AID 743217; active = well fitted inhibition curve with a large enough effect in the signal ratio in the repeat runs, not every such curve was filed as active; the % refers to the signal ratio). The method in brief: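 Screen of the Tox21 10K library in quantitative HTS format using FXR-UAS-bla HEK 293T reporter cells. Agonist chenodeoxycholic acid, 50 uM final, added with compounds; 16 h incubation at 37 °C; beta-lactamase FRET fluorescence measured.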
Sequence of Bile acid receptor (Homo sapiens) (Q96RI1 whole entry, looked up): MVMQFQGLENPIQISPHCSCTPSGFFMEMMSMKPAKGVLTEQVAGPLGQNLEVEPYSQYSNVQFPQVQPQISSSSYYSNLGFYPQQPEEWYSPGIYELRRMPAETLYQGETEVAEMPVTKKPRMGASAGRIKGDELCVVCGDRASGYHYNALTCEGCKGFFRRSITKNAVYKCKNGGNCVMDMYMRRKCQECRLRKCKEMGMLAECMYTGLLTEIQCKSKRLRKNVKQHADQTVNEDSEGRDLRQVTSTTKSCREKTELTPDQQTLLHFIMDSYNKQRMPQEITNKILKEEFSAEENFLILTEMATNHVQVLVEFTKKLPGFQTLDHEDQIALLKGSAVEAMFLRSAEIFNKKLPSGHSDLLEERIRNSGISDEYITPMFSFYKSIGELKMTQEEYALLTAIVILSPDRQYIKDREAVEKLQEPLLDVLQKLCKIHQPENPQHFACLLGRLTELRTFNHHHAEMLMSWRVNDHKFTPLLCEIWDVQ

Assay [17] shares this target. In words: qHTS assay to identify small molecule agonists of the farnesoid-X-receptor (FXR) signaling pathway (AID 743220; active = well fitted activation curve with a large enough effect in the signal ratio in the repeat runs, not every such curve was filed as active; the % refers to the signal ratio). An outline of the steps:
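FXR-UAS-bla HEK 293T cells carrying a UAS-driven beta-lactamase reporter were plated for 5 h at 37C/5% CO2, then exposed to DMSO-dissolved Tox21 10K compounds for 16 h at 37C. A LiveBLAzer B/G FRET substrate was loaded for 2 h at room temperature before fluorescence reading.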

A short description of assay [18]: qHTS assay to identify small molecule antagonists of the farnesoid-X-receptor (FXR) signaling pathway - cell viability counter screen (AID 743221; active = well fitted cell-killing curve with a large enough effect in the repeat runs, not every such curve was filed as active; also: nearly all actives have a fitted effect of over 50% in size). The method in brief:
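FXR-UAS-bla HEK 293T cells were treated with test compounds plus chenodeoxycholic acid (50 uM final) for 16 h at 37 C. Cell viability in the same wells was then read as CellTiter-Glo luminescence after 30 min at room temperature.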

The nature of assay [19]: qHTS assay to identify small molecule antagonists of the retinoid-related orphan receptor gamma (ROR-gamma) signaling pathway - cell viability counter screen (AID 1159520). Also: nearly all actives have a fitted effect of over 50% in size. An outline of the steps: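 Cytotoxicity was read from cellular ATP (CellTiter-Glo luminescence) after 16 hr at 37 C with 1 uM doxycycline induction. The inducer was added 2 hr after compound transfer to Tet-on ROR gamma CHO cells.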

Sequence of Peroxisome proliferator-activated receptor delta (Homo sapiens) (Q03181 whole entry, looked up): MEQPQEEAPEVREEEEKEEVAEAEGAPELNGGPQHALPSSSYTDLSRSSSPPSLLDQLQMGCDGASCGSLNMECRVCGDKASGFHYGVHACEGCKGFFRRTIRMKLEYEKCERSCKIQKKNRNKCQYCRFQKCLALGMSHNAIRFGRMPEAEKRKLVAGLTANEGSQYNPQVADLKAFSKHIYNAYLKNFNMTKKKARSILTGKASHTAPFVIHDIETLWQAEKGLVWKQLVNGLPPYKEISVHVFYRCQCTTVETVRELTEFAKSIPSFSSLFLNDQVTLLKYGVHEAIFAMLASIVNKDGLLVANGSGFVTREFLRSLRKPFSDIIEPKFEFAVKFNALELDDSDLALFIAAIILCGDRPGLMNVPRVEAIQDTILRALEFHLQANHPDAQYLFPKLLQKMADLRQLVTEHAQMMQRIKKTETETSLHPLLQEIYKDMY
Sequence of Vitamin D3 receptor (Homo sapiens) (P11473 whole entry, looked up): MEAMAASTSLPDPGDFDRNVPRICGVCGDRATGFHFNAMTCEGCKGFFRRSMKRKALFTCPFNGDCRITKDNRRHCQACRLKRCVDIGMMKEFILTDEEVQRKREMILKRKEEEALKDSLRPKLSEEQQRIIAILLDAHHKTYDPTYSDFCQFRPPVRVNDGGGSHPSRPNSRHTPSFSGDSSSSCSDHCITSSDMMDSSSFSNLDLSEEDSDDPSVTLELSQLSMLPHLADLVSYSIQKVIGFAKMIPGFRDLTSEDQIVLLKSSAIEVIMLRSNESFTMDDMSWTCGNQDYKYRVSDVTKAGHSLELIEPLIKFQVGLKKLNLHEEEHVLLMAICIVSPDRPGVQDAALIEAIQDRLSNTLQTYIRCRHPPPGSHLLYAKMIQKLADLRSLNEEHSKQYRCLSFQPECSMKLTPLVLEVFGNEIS

`OC1CCCc2ccccc21` (stereo unspecified): the Potency entry in assay [1], in assay [2], in assay [3], in assay [4], in assay [5] and in assay [6] was “inactive” throughout. For the same molecule, the Potency result in assay [7], in assay [8], in assay [9], in assay [10], in [11] and in assay [12] was “inactive” throughout.

Consider `COC(C)=O`, for which the Potency entry in [1], in assay [13], in assay [14], in [15], in assay [16] and in assay [2] was “inactive” in each case. The Potency entry in assay [17], in [5], in assay [6], in [7], in assay [8] and in assay [9] was “inactive” each time. Moreover, the Potency result in assay [10], in assay [11] and in assay [12] was “inactive” throughout.

For the molecule `CN(C)Cc1cc(C(C)(C)C)c(O)c(C(C)(C)C)c1`, the Potency entry in [13], in [14], in [3], in assay [4], in [7] and in [8] was “inactive” each time. For the same molecule, the Potency result in assay [9], in assay [10] and in assay [11] was “inactive” each time. Further, the Potency in assay [12] is 11 µM (active).

With `O=C(O)[C@H](O)[C@@H](O)[C@H](O[C@@H]1O[C@H](CO)[C@H](O)[C@H](O)[C@H]1O)[C@H](O)CO`, the Potency result in [13], in assay [14], in assay [15], in assay [18], in assay [3] and in assay [4] was “inactive” in each case. Further, the Potency result in assay [5], in [6], in assay [7], in assay [8], in assay [9] and in [11] was “inactive” each time. Also, the Potency result in assay [12] was “inactive”.

As for `CCCCCCCC/C=C\CCCCCCCCN`, the Potency result in [1], in assay [13], in [2], in [18], in assay [7] and in assay [8] was “inactive” throughout. The Potency result in [9], in [11] and in assay [12] was “inactive” throughout.

As for `COc1cc(/C=C/c2ccccc2)oc(=O)c1`, the Potency entry in assay [1], in assay [15], in assay [2], in [18], in assay [4] and in [5] was “inactive” each time. Besides, the Potency result in assay [6], in assay [7], in assay [8], in assay [10] and in assay [11] was “inactive” each time.

In the case of `C=CCCC(=O)/C=C/C1C(C)=CCCC1(C)C` (stereo unspecified), the Potency entry in assay [1], in assay [13], in assay [2], in [18], in assay [4] and in assay [5] was “inactive” throughout. Besides, the Potency entry in assay [6], in assay [7], in assay [8], in [19], in [11] and in assay [12] was “inactive” in each case.

Turning to `C#C[C@]1(OC(C)=O)CC[C@H]2[C@@H]3CCC4=C[C@@H](OC(C)=O)CC[C@@H]4[C@H]3CC[C@@]21C`, the Potency entry in assay [13], in [14], in [15], in assay [2], in assay [18] and in assay [3] was “inactive” throughout. Besides, the Potency result in [5], in assay [6], in assay [7], in assay [8] and in [19] was “inactive” each time.

Take `CC(CCc1ccccc1)NCC(O)c1ccc(O)c(C(N)=O)c1` (stereo unspecified): the Potency result in assay [13], in assay [15], in assay [2], in assay [17], in assay [18] and in assay [7] was “inactive” in each case. Further, the Potency entry in assay [8], in [19] and in [12] was “inactive” throughout.

In the case of `CC[N+](CC)(CC)CCOc1ccc(/C=C/c2ccccc2)cc1`, the Potency entry in assay [1], in assay [2], in assay [18], in assay [5], in assay [6] and in assay [7] was “inactive” each time. The Potency result in [8], in assay [19] and in assay [11] was “inactive” throughout.
